# Screening results as filed in PubChem BioAssay.
# KB-V1 MDR tox: KB-V1 MDR subline cytotoxicity. hit rate 3.4% among 400,000. Potency, µM (titrated, usually from 46.1 µM), most hits filed as cytotoxic. KB-V1 MDR cells viability, CellTiter-Glo, 72 h. AID 1347076; further: nearly all actives have a fitted effect of over 60% in size
#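 Potencies derive from concentration-effect curves fitted to normalized luminescence (CellTiter-Glo) of KB-V1 cells treated for 72 h at 37 degrees C in phenol-red-free DMEM containing 10% FBS.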
# KB-3-1 cytotox: kills parental KB-3-1 adenocarcinoma cells | KB-3-1 viability, CellTiter-Glo ATP luminescence, 72 h | Potency, µM (doses to about 46.1 µM), hits mostly cytotoxic | hit rate 1.4% among 400,000 | AID 1347075; further: nearly all actives have a fitted effect of over 60% in size
#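 Cells are dispensed, compounds pinned in, plates held at 37 °C for 72 h, then CellTiter-Glo is added and luminescence read after 10 minutes. Cell line: parental KB-3-1 in phenol-red-free DMEM, 10% FBS.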
# DT40 TDP1 CPT: DT40-hTDP1 cell growth loss with CPT | chicken DT40 Tdp1-/-;hTDP1 cells + 20 nM CPT, ATP luminescence, 48 h | Potency, µM (highest dose often 46.2 µM), without a hit: at the top dose activity change, negative = growth inhibition, actives largely listed as inhibitors | hit rate 12% among 420,000; further: nearly all actives have a fitted effect of over 55% in size
#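 Chicken DT40 Tdp1-/- cells complemented with human TDP1, 400 cells/well, exposed to compounds plus 20 nM camptothecin for at least 48 h at 37 C; viability read as ATP content by CellTiter-Glo luminescence.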
# HT1080 IDH1KD tx: toxicity to HT-1080 IDH1 knockdown cells (counter line) | Potency, µM (top dose mostly 46.1 µM), without a hit: top-dose activity, negative = toxicity, most hits filed as cytotoxic | AID 686971 | hit rate 2% among 360,000 | HT-1080 IDH1 knockdown viability, ATP luminescence, 48 h;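 further: 0% = DMSO wells and -100% = cell-free medium wells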
#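 Using the IDH1-knockdown HT-1080 line run in the same batch and compound series as the NT line, viability after 48 h at 37 °C was determined by CellTiter-Glo luminescence and expressed as % activity.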
# TDP1 cell noCPT: qHTS for Inhibitors of human tyrosyl-DNA phosphodiesterase 1 (TDP1): qHTS in cells in absence of CPT; DT40 Tdp1-/- hTDP1 cells, no CPT, ATP luminescence, 48 h; Potency, µM (series often up to 46.2 µM), inactives show at the top dose activity change, negative = growth inhibition, usual class: inhibitors; hit rate 15% among 420,000; further: nearly all actives have a fitted effect of over 55% in size
#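 Chicken DT40 Tdp1-/- cells stably complemented with human TDP1 were seeded at 400 cells/well with DMSO in place of 20 nM camptothecin. After compound pinning, cells grew at least 48 hr at 37 °C; viability read by CellTiter-Glo luminescence.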
# HT1080-NT tox: kills 2HG-producing HT-1080-NT fibrosarcoma cells | HT-1080-NT fibrosarcoma viability, CellTiter-Glo ATP luminescence, 48 h | Potency, µM (series often up to 46.1 µM), inactives show top-dose activity, negative = less viability, most hits filed as cytotoxic | hit rate 1.6% among 360,000 | AID 686970;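 further: NT is the 2HG producing partner of a matched IDH1 knockdown line; 0% = DMSO-treated cells and -100% = media-only wells without cells; nearly all actives have a fitted effect of over 55% in size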
#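 Fibrosarcoma NT cells, 750 per well in 5% FBS RPMI, were exposed to compound for 48 hours. Viability: CellTiter-Glo luminescence.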
# * marks the source's active call; other numbers are inactive results; i = inactive; ? = inconclusive; · = not tested or not shown; [ ] = dose if it differs, or a comment. The list is not random: actives were taken first. Their share in the collection is about 19%. The call rests on the fitted dose curve; in most records, active means well fitted curve in the direction sought with a large enough effect; inconclusive means small, poorly fitted or top-dose-only effect, or another doubt; inactive means no such curve, though single readings can be large; an effect the other way counts as inactive or inconclusive. Unless noted, on the % scale 0 is the no-effect control and ±100 the full control effect; potency means the concentration at half of the fitted maximal effect.
SMILES,KB-V1 MDR tox,KB-3-1 cytotox,DT40 TDP1 CPT,HT1080 IDH1KD tx,TDP1 cell noCPT,HT1080-NT tox
CCCC(=O)Nc1ccc(-c2cn3cccnc3n2)cc1,i,i,-4%,15%,?,18%
CCOC(=O)c1c(CSc2ccc(C)cc2)n(C)c2cc(Br)c(O)c(CN(C)C)c12,i,i,?,?,8.2µM*,?
CCCS(=O)(=O)NC(=O)C1(C)CCN(C(=O)c2ccco2)C1 (configuration not stated),i,i,-1%,5%,0%,?
COc1ccc2[nH]c(=O)c(CN(CCO)C(=O)c3ccccc3F)cc2c1,i,i,-3%,1%,-4%,1%
CC(=O)Cn1cnc2c(sc3nc(C)cc(C)c32)c1=O,i,?,2%,3%,?,?
CC(C)c1ccc(NC(=S)NC2CCCCCC2)cc1,i,i,?,?,?,5%
O=C1OC(c2ccccc2)(c2ccc(O)cc2)c2ccccc21 (configuration not stated),i,i,?,?,?,21µM*
CCOc1ccc(CCNC(=O)C2CCN(Cc3nc(-c4ccc(OC)c(OC)c4)oc3C)CC2)cc1OCC,i,i,-1%,·,-7%,·
O=C(C1CCCN(S(=O)(=O)c2ccccc2[N+](=O)[O-])C1)N1CCN(c2ccccc2)CC1 (configuration not stated),5.8µM*,i,-21%,12%,?,1%
CCOC(=O)Cn1nc(Cc2ccccc2)c2ccccc2c1=O,i,i,-27%,-3%,-28%,-5%
CC1C(=O)N(Cc2ccc([N+](=O)[O-])cc2)c2ccccc2N1C(=O)c1c(F)cccc1F (configuration not stated),i,i,?,-29%,16µM*,-19%
C[C@H]1CN([C@@H](C)CO)C(=O)CCCn2nncc2CO[C@H]1CN(C)S(=O)(=O)c1ccc2ccccc2c1,i,i,?,0%,23µM*,6%
O=C(OCc1cn([C@H]2CN(C(=O)C3CCCCC3)[C@@H](c3ccccc3)C[C@@H]2O)nn1)c1ccccc1,i,i,?,-7%,21µM*,-4%
Cc1ccc(SCCNC(=O)c2ccc(C)c(S(=O)(=O)Nc3ccccc3C)c2)cc1,?,i,?,?,22µM*,?
CN(C)c1ccc(/C=C/C(=O)c2cccc(Br)c2)cc1,?,i,15µM*,?,21µM*,-4%
CC(=O)Nc1nc(C)c(-c2nc3ccc([N+](=O)[O-])cc3[nH]2)s1,i,i,-22%,4%,-29%,5%
COc1ccc(C2CC(c3ccc(Br)cc3)=NN2C(=O)CSC2=NCCS2)cc1 (configuration not stated),?,?,16µM*,?,16µM*,?
C=CCn1c(=O)/c(=C\c2ccsc2)s/c1=C(/C#N)C(=O)NCCN1CCOCC1,?,i,?,17%,?,22%
O=[N+]([O-])c1cccc(/C=C/c2ccccn2)c1,i,?,-1%,-14%,7%,-7%
CCOC(=O)c1c(NC(=O)c2c(C(=O)O)cccc2[N+](=O)[O-])sc2c1CCCC2,i,i,?,0%,?,-1%
Cc1ccc(NS(=O)(=O)c2cccc(C(=O)N/N=C/c3ccc4c(c3)OCCO4)c2)c(C)c1,i,i,-16%,-8%,-24%,-11%
CCC1(C)NC(c2ccc3c(c2)OCO3)=CC(c2ccccc2O)N1 (configuration not stated),i,?,?,·,11µM*,·
COC(CN(C)S(=O)(=O)c1cc2c3c(c1)CCC(=O)N3CCC2)OC,i,i,-6%,5%,6%,11%
C=CCn1c(SCN2C(=O)c3ccccc3C2=O)nc2ccc(Cl)cc2c1=O,16µM*,?,18µM*,0%,18µM*,-1%
COc1cc(C2C(C#N)=C(N)N(Nc3ccccc3)C3=C2C(=O)CC(C)(C)C3)ccc1OCc1ccccc1 (configuration not stated),i,?,?,?,21µM*,?
